This note sets out measurements from PubChem BioAssay (NCI).

The panel holds about 83,000 compounds, 20% with a hit somewhere; the sample as a whole holds those more often.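 Single-concentration screen, 48 h exposure, 96-well plates. Endpoint: percent growth. Below 10 = active.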 A number with no mark means an inactive call. The source made the active and inactive calls.

For one assay, the system named is SK-OV-3 ovarian. Put plainly: NCI-60 one-dose screen, 48 h (100 = growth as untreated, 0 = no growth, -100 = all killed). The note with it: 10 µM.
On to `C#CCNC(=O)[C@]12CCC(C)(C)C[C@H]1C1=CC[C@@H]3[C@@](C)(CCC#N)[C@H](C(=C)C)CC[C@@]3(C)[C@]1(C)CC2`, for which the growth was 62.6%.
Still for that read-out and setting: in the case of `COC1=C[C@]23CCC(=O)N2CCc2cc4c(cc2[C@@H]3[C@@H]1OC(=O)CCCC(C)C)OCO4` it was 53.7%.
`Cc1ccc(-c2nc3ccc(C(=O)N=Nc4c(O)[nH]c5ccc([N+](=O)[O-])cc45)cc3[nH]2)cc1`: the growth was 78.9%.
On to `Cc1ccc(-c2nc(Nc3ccccc3C(=O)O)c3ccccc3n2)cc1`, for which the growth is 31.3%.
Still for that read-out and setting: in the case of `CSc1nc(-c2cccc(C)c2)c2cc(-c3ccccc3)n(C)c2n1` it was 69%.
`CN(C)c1ccc(/C=C/C(=O)c2ccc(NC(=O)CN3C(=O)NC(C)(c4ccccc4)C3=O)cc2)cc1` (centres undefined): the growth is 117%.
Same read-out and setting: in the case of `COc1cc(/C=C/C(=O)c2ccc(NC(=O)CN3C(=O)NC(C)(c4ccccc4)C3=O)cc2)cc(OC)c1OC` (centres undefined) it was 112%.
As for `O=C(O)CCCCCCCCCCN1C(=O)/C(=C/c2cnc(-c3ccc(Cl)cc3)s2)SC1=S`, the growth was 3.51% (active).
Consider `O=C(Nc1cccc(C(F)(F)F)c1)c1cncc(C#Cc2cnc3cccnn23)c1`, for which the growth is 83.6%.
As for `CC1(c2ccccc2)NC(=O)N(CC(=O)Nc2ccc(C(=O)/C=C/c3ccccc3)cc2)C1=O` (centres undefined), the growth was 121%.
The same measure, in the same setting: in the case of `CN1C(=O)N(C)C2SC(N/N=C/c3ccccc3F)=NC21` (centres undefined) it was 88%.
In the case of `COc1ccccc1C(=O)NNC(=O)CSc1nc2c(c(=O)[nH]1)CCCC2`, the growth is 94.1%.
On the same count and under the same terms, in the case of `CCN1CCN(Cc2ccc(C(=O)Nc3cccc(-c4cn(-c5ccc6oc(=O)ccc6c5)nn4)c3)cc2C(F)(F)F)CC1` it was 25.4%; in that of `COc1ccc(CN2[C@H](C(=O)NCc3ccc(C(=O)NO)cc3)Cc3c([nH]c4ccccc34)[C@H]2C2CC2)cc1`, 62%.
Same read-out and setting: then `Cn1c(O)c(N=Nc2nc(-c3cc4ccccc4oc3=O)cs2)c2cc(Br)ccc21`, with 57.7%; and `[2H]C([2H])([2H])Oc1ccc2ncc(C#Cc3cncc(C(=O)Nc4ccc(CN5CCN(C)CC5)c(C(F)(F)F)c4)c3)n2n1`, with -58.4% (active); and `O=C(c1ccc(Cl)cc1)C1[C@H](c2ccccc2Br)[C@@H](c2ccccc2)NC12C(=O)Nc1ccc(Br)cc12` (some centres undefined), with 36.2%.
Consider `C=C(C)[C@@H]1CC[C@]2(COP(=O)(OCC)OCC)CC[C@]3(C)[C@H](CC[C@@H]4[C@@](C)(CCCN)[C@H](C(=C)C)CC[C@]43C)[C@@H]12`, for which the growth is 46.2%.
On to `O=C(COc1ccc(NC(=O)Nc2ccc(Cl)cc2)cc1)N=Nc1c(O)[nH]c2ccc([N+](=O)[O-])cc12`, for which the growth is 85.2%.
Consider `Cc1ccc(/C=C/C(=O)c2ccc(S(=O)(=O)NCCNc3nc(Nc4ccc(F)cc4)nc(N(C)C)n3)cc2)cc1`, for which the growth is 94.7%.
The same measure, in the same setting: then `CCN1CCN(c2ccc(NC(=O)Nc3ccc(-c4cc(C(=O)NC(C)C)c5ncccc5n4)cc3)cc2C(F)(F)F)CC1`, with -91% (active); and `CCOc1ccc(Nc2nc3ccccc3nc2Nc2ccc(OCC)cc2)cc1`, with 108%; and `O=C(c1ccc(Cl)cc1)C1[C@H](c2ccc(Br)cc2)[C@@H](c2ccccc2)NC12C(=O)Nc1ccc(Br)cc12` (some centres undefined), with 2.89% (active).
Still for that read-out and setting: in the case of `COc1cnc2c(c1)C(=O)c1c-2n(CCCNC(C)C)c(=O)c2cc(OC)c(OC)cc12` it was 22.1%.

Another assay concerns IGROV1 ovarian. The description is as above. The note with it: 10 µM.
Take `Cc1ccc(CNC(=O)Cc2ccc3c(c2)CN(C2CCC(=O)NC2=O)C3=O)cc1` (centres undefined): the growth was 2.34% (active).
In the case of `CC1(c2ccccc2)NC(=O)N(CC(=O)Nc2ccc(C(=O)/C=C/c3ccc(Br)cc3)cc2)C1=O` (centres undefined), the growth was 61.6%.
Still for that read-out and setting: in the case of `COc1ccc(-c2cc(C(=O)N=Nc3c(O)[nH]c4ccccc34)c3ccccc3n2)cc1` it was -62.5% (active).
In the case of `Cc1ccn2c(C(=O)c3ccccc3)cc(-c3cc(-c4ccc(N(C)C)cc4)c(C#N)c(N)n3)c2c1`, the growth was 86.3%.
The same measure, in the same setting: in the case of `COc1ccc(C(=O)/C=C/c2cc(C(F)(F)F)cc(C(F)(F)F)c2)cc1S(N)(=O)=O` it was -69% (active); in that of `COc1cccc2nc(Nc3ccc(F)c(NC(=O)c4ccc(CN5CCN(C)CC5)c(C(F)(F)F)c4)c3)ccc12`, 29.3%; in that of `O=C(Nc1cccc(C(F)(F)F)c1)c1cncc(C#Cc2cnc3ccc(N4CCOCC4)nn23)c1`, 1.76% (active).
As for `O=C(CNc1nc(-c2ccccc2)cs1)Nc1ccc([N+](=O)[O-])cc1`, the growth is 16.6%.
In the case of `COC[C@@H](CC(C)C)N=C1N/C(=C\c2ccc3ncsc3c2)C(=O)N1C`, the growth was 9.21% (active).
Turning to `COc1ccsc1/C=N/NC(=O)c1[nH]c2ccc(Br)cc2c1-c1ccccc1`, the growth is 22.6%.
With `CCOC(=O)C1NN(c2ccc(S(N)(=O)=O)cc2)c2nc3nc(-c4cccs4)cc(-c4cccs4)c3c(=O)n21` (centres undefined), the growth is 104%.
In the case of `Nc1cc(-c2cccc(C(=O)NCc3ccc4c(c3)OCO4)c2)ccn1`, the growth is 112%.
On the same count and under the same terms, in the case of `O=c1c2ccccc2nc(COc2ccccc2)n1/N=C/c1ccc(N2CCCC2)cc1` it was 97.2%.
As for `O=C(CNc1nc(-c2ccccc2)cs1)Nc1cccc([N+](=O)[O-])c1`, the growth was -47.4% (active).
On the same count and under the same terms, then `C#CCNC(=O)[C@]12CCC(C)(C)C[C@H]1C1=CC[C@@H]3[C@@](C)(CCC#N)[C@H](C(=C)C)CC[C@@]3(C)[C@]1(C)CC2`, with 71.9%; and `Cc1ccc(/C(CSc2nnc(-c3c[nH]c4ccccc34)n2-c2ccccc2)=N/O)cc1`, with -62.4% (active); and `COC1=C[C@]23CCC(=O)N2CCc2cc4c(cc2[C@@H]3[C@@H]1OC(=O)CCCC(C)C)OCO4`, with 43.3%.
`Cc1ccc(-c2nc3ccc(C(=O)N=Nc4c(O)[nH]c5ccc([N+](=O)[O-])cc45)cc3[nH]2)cc1`: the growth is 89.2%.
`Cc1ccc(-c2nc(Nc3ccccc3C(=O)O)c3ccccc3n2)cc1`: the growth was 31.1%.
Take `CSc1nc(-c2cccc(C)c2)c2cc(-c3ccccc3)n(C)c2n1`: the growth is 34.3%.
Take `CN(C)c1ccc(/C=C/C(=O)c2ccc(NC(=O)CN3C(=O)NC(C)(c4ccccc4)C3=O)cc2)cc1` (centres undefined): the growth was 86.7%.
The same measure, in the same setting: in the case of `COc1cc(/C=C/C(=O)c2ccc(NC(=O)CN3C(=O)NC(C)(c4ccccc4)C3=O)cc2)cc(OC)c1OC` (centres undefined) it was 26.7%; in that of `O=C(O)CCCCCCCCCCN1C(=O)/C(=C/c2cnc(-c3ccc(Cl)cc3)s2)SC1=S`, 23.9%.
Still for that read-out and setting: then `O=C(Nc1cccc(C(F)(F)F)c1)c1cncc(C#Cc2cnc3cccnn23)c1`, with 41.6%.
Same read-out and setting: then `CC1(c2ccccc2)NC(=O)N(CC(=O)Nc2ccc(C(=O)/C=C/c3ccccc3)cc2)C1=O` (centres undefined), with 61.7%.
Turning to `CN1C(=O)N(C)C2SC(N/N=C/c3ccccc3F)=NC21` (centres undefined), the growth is 56.6%.
As to `COc1ccccc1C(=O)NNC(=O)CSc1nc2c(c(=O)[nH]1)CCCC2`, the growth was 92.5%.
Same read-out and setting: in the case of `CCN1CCN(Cc2ccc(C(=O)Nc3cccc(-c4cn(-c5ccc6oc(=O)ccc6c5)nn4)c3)cc2C(F)(F)F)CC1` it was -100% (active); in that of `COc1ccc(CN2[C@H](C(=O)NCc3ccc(C(=O)NO)cc3)Cc3c([nH]c4ccccc34)[C@H]2C2CC2)cc1`, 50.5%; in that of `Cn1c(O)c(N=Nc2nc(-c3cc4ccccc4oc3=O)cs2)c2cc(Br)ccc21`, 64.2%.
On the same count and under the same terms, then `[2H]C([2H])([2H])Oc1ccc2ncc(C#Cc3cncc(C(=O)Nc4ccc(CN5CCN(C)CC5)c(C(F)(F)F)c4)c3)n2n1`, with -62.5% (active); and `O=C(c1ccc(Cl)cc1)C1[C@H](c2ccccc2Br)[C@@H](c2ccccc2)NC12C(=O)Nc1ccc(Br)cc12` (some centres undefined), with 21.2%; and `C=C(C)[C@@H]1CC[C@]2(COP(=O)(OCC)OCC)CC[C@]3(C)[C@H](CC[C@@H]4[C@@](C)(CCCN)[C@H](C(=C)C)CC[C@]43C)[C@@H]12`, with 40.4%.
For the molecule `O=C(COc1ccc(NC(=O)Nc2ccc(Cl)cc2)cc1)N=Nc1c(O)[nH]c2ccc([N+](=O)[O-])cc12`, the growth was 79.5%.
On to `Cc1ccc(/C=C/C(=O)c2ccc(S(=O)(=O)NCCNc3nc(Nc4ccc(F)cc4)nc(N(C)C)n3)cc2)cc1`, for which the growth was 52.1%.
`CCN1CCN(c2ccc(NC(=O)Nc3ccc(-c4cc(C(=O)NC(C)C)c5ncccc5n4)cc3)cc2C(F)(F)F)CC1`: the growth is -86% (active).
Same read-out and setting: then `CCOc1ccc(Nc2nc3ccccc3nc2Nc2ccc(OCC)cc2)cc1`, with 55%; and `O=C(c1ccc(Cl)cc1)C1[C@H](c2ccc(Br)cc2)[C@@H](c2ccccc2)NC12C(=O)Nc1ccc(Br)cc12` (some centres undefined), with -78.3% (active); and `COc1cnc2c(c1)C(=O)c1c-2n(CCCNC(C)C)c(=O)c2cc(OC)c(OC)cc12`, with 32%.
Still for that read-out and setting: in the case of `OCCCNc1oc(-c2ccccc2)nc1[P+](c1ccccc1)(c1ccccc1)c1ccccc1` it was -19.4% (active).
